The text below walks through data of the supplement of paper PMC12819154, “High-throughput peptide-centric local stability assay extends protein–ligand identification to membrane proteins, tissues and bacteria” (Nature Structural & Molecular Biology, 2025).
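Note: lysate desalted by size exclusion to strip endogenous ATP, peptide intensities built from DIA-NN precursor signals, and peptides missing any value discarded before comparison.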

This assay deals with T1, UniProt P76038.
T1 sequence (whole entry): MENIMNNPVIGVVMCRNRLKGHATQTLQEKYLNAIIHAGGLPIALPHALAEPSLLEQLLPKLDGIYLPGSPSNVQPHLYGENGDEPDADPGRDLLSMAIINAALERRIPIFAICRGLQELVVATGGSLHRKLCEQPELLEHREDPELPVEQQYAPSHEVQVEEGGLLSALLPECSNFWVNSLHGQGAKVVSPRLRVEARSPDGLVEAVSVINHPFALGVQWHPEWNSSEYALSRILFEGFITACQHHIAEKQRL
The experiment in a line: log2 fold change of tryptic peptide abundance, ligand vs vehicle (limited proteolysis) (log2 ratio); higher = more trypsin-susceptible (destabilized). The following applies: peptide sequence: GLQELVVATGGSLHRK; peptide start residue: 116; ligand concentration: 5 mM; sample: E. coli desalted lysate; replicate design: treated before aliquoting. As to the method:
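HT-PELSA: desalted E. coli K-12 BW25113 lysate (with 12 mM MgCl2) incubated with 5 mM ATP (pH 7) or water for 30 min at 25 C, then a 4 min trypsin pulse at 22 C. Peptides were quantified by DIA-MS (4 replicates). Value is the peptide log2 fold change (treated/control); negative = stabilized. Scale: negative = ligand-stabilized region.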
Regarding `Nc1ncnc2c1ncn2[C@@H]1O[C@H](COP(=O)(O)OP(=O)(O)OP(=O)(O)O)[C@@H](O)[C@H]1O` [adenosine 5'-triphosphate], the log2 fold change was 1.55.
